Tb PFK block – T. brucei PFK enzyme inhibition. O15648. T. brucei PFK, ADP-Glo luminescence. Potency, µM (series often up to 57.5 µM), most hits filed as inhibitors. 330,000 compounds, 0.17% hits; note: nearly all actives have a fitted effect of over 60% in size
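1.25 nM PFK with 0.5 mM F6P and 0.1 mM ATP in 0.1 M TEA pH 8.0, 5 mM MgCl2, incubated 45 min at room temperature; ADP measured by ADP-Glo luminescence; compounds titrated up to 57 uM.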
PI5P4K alpha inh – inhibitors of human PI5P4K alpha; P48426; PI5P4Kalpha enzyme, ADP-Glo luminescence, 60 min; hits give low values; max response, %; 330,000 compounds, 1.2% hits; AID 652105; active = max response of -50% or lower; inconclusive = between -30% and -50%; inactive = -30% or higher; note: value at the top dose of about 77 µM
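Reactions run in 0.038 M HEPES pH 7.4, 0.28 mM EGTA, 0.1% CHAPS and 5% DMSO, with PI5P4Kalpha, substrate, compound and 5 microM ATP final, one hour at room temperature. Readout is ADP-Glo luminescence.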
PI4K2A inh – PI4K2A (human) kinase inhibition. purified PI4K2A, ADP-Glo luminescence, 1 h; hits give low values. Q9BTU6. 420,000 compounds, 0.13% hits. AID 1346378. activity change, negative = inhibition, % at 76.9 µM; in the data active = activity change below about -50%; inconclusive = mostly about -30% to -49%
Target sequence (Q9BTU6 whole entry, looked up): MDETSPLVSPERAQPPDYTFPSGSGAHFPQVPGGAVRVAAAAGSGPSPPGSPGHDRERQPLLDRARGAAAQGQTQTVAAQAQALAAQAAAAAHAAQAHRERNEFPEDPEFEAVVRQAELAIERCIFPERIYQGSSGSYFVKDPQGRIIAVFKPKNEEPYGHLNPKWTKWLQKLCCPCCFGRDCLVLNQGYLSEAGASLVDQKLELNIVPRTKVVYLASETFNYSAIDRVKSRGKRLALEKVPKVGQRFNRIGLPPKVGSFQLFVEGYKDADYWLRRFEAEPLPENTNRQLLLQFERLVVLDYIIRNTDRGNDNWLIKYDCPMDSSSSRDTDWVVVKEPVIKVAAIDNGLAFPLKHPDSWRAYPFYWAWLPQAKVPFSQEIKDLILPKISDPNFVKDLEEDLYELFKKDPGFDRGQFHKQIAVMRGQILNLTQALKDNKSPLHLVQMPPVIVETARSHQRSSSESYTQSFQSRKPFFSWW
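ADP-Glo luminescence measured ADP generated by PI4K2A enzyme (4 ug/mL before mixing) with 1.2 mM PI substrate (pre-mix) and 300 microM ATP (pre-mix). Tris pH7.5 buffer with MgCl2, Triton X-100; 1 h reaction at ambient temperature.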
Pin1 inh – human Pin1 inhibition | Q13526 | AID 504891 | 390,000 compounds, 0.009% hits | Potency, µM (top dose mostly 115 µM), hits mostly inhibitors | Pin1 FP peptide displacement, HiFluor488, 10 min; active = well fitted inhibition curve with a large enough effect in the polarisation, with a control signal flat, not every such curve was filed as active; inconclusive = small, poorly fitted or top-dose-only effect, or effect the other way, or a change in a side signal; inactive = no such curve, though single readings can be large or run the other way; the % refers to the polarisation
Target sequence (Q13526 whole entry, looked up): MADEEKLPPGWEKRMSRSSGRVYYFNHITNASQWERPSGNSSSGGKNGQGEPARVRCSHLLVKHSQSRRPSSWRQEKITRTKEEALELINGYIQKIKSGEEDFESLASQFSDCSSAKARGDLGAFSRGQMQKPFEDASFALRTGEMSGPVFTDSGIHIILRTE
PGK inhibitor – blocks T. brucei phosphoglycerate kinase; P07378; PGK/GAPDH coupled, Kinase-Glo luminescence, 60 min; Potency, µM (doses to about 57.5 µM), hits mostly inhibitors; 380,000 compounds, 0.043% hits; AID 602233; note: nearly all actives have a fitted effect of over 60% in size
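Recombinant glycosomal PGK reaction used 1,3-bisphosphoglycerate generated in-well by GAPDH (100nM final) in 100mM TEA pH 7.6, 5mM MgCl2, 0.01% Tween-20. After 60 minutes at room temperature, ATP was read by Kinase-Glo Plus luminescence end-point.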
Of the large screens only hits and unclear results are named; the others gave an inactive call. Many of the other results were omitted from the sample, so hits are more common in it than they were. Unless noted, calls come from the whole dose curve; as a rule, active = well fitted curve in the direction sought with a large enough effect; inconclusive = small, poorly fitted or top-dose-only effect, or another doubt; inactive = no such curve, though single readings can be large; an effect the other way counts as inactive or inconclusive.

CC(C)(C)c1csc(NC(=O)c2ccncc2)n1	none
NC1=NC(=O)/C(=C\c2ccc(O)c([N+](=O)[O-])c2)S1	PI5P4K alpha inh -79, Pin1 inh inconclusive
COc1ccccc1N1CSC2=C(C#N)C(c3ccc(SC)cc3)CC(=O)N2C1 (stereo unspecified)	PI5P4K alpha inh -83 (no result: Pin1 inh)
Cc1ccc(C2(C)NC(=O)N(CC(=O)Nc3nc(-c4ccccn4)cs3)C2=O)cc1 (stereo unspecified)	PI5P4K alpha inh -59
COc1cc(OC)c(C2CC(=O)N3CN(c4ccccc4)CSC3=C2C#N)cc1OC (stereo unspecified)	none (no result: PI5P4K alpha inh)
CCc1n[nH]c(=S)n1/N=C/c1cc(OC)cc([N+](=O)[O-])c1O	PI5P4K alpha inh -57, Pin1 inh inconclusive
O=[N+]([O-])c1ccc(O)c(/C=N/n2cnc3ccccc32)c1	none
COc1ccc(NC(=O)c2csc3c2CCCC3)cc1	PI4K2A inh -61 (no result: PI5P4K alpha inh)
Nc1ccc2c(c1)C/C(=C/c1ccco1)C2=O	PI5P4K alpha inh -74, Pin1 inh inconclusive
O=C(O)C1=CCC=CC1C(=O)O (stereo unspecified)	PGK inhibitor 13µM (no result: Tb PFK block, Pin1 inh)
CCC[C@@H](CN1CCC[C@H]1CN1C(N)=NC[C@@H]1Cc1ccccc1)N1C[C@@H]([C@H](C)CC)N(CCCC2CCCC2)C1=N	PI5P4K alpha inh -87
CCOc1ccccc1CNS(=O)(=O)c1ccc2c(c1)CCCN2C(C)=O	none (no result: Tb PFK block, PI5P4K alpha inh)
CCc1ccccc1NC(=O)C1CCCN1S(=O)(=O)c1ccc(-c2ccc(=O)[nH]n2)s1 (stereo unspecified)	PI5P4K alpha inh -58.8, Pin1 inh inconclusive
COc1cccc(NC(=O)C2CCCN2S(=O)(=O)c2ccc3c(c2)n(C)c(=O)c(=O)n3C)c1 (stereo unspecified)	none
COc1c(/C=C2\SC(=Nc3ccccc3Cl)NC2=O)cccc1[N+](=O)[O-]	PI5P4K alpha inh -72
Cc1cc2ccccc2nc1SCC(=O)NC1CCCCC1	none
CC(CC(=O)Nc1nc2ccccc2[nH]1)c1ccccc1 (stereo unspecified)	none
O=C(CSc1nc2ccccc2c(=O)[nH]1)N1CCN(c2ccccc2)CC1	none
O=C(N/N=C/c1ccco1)C1CC1c1ccccc1 (stereo unspecified)	PI5P4K alpha inh -50
O=C1NN(c2ccc(F)c(Cl)c2)C(=O)/C1=C\c1cccc(OC(=O)c2cccs2)c1	PI5P4K alpha inh -82 (no result: Pin1 inh)
Cc1ccc(S(=O)(=O)N2[C@@H](c3ccccc3)C(C(=O)O)=CC[C@H]2c2cccc(C)c2)cc1	none
CCC(C)[C@H](NC(=O)C1COC(O)([C@H](Cc2ccccc2)NC(=O)[C@@H](NC(=O)OCc2ccccc2)C(C)C)CN1C)C(=O)N[C@H](C(=O)OC)C(C)C (stereo partly specified)	none (no result: Tb PFK block, PI5P4K alpha inh, Pin1 inh, PGK inhibitor)
Cc1ccc(CN2CCCn3nc(C(=O)NCC(C)c4ccccc4)cc3C2=O)cc1 (stereo unspecified)	none (no result: Tb PFK block, PI5P4K alpha inh)
COC(=O)C1=C(C)N(CCCC(=O)O)C(=O)NC1c1cccc(Cl)c1Cl (stereo unspecified)	PI5P4K alpha inh -98 (no result: Tb PFK block)
Cc1cccc(NC(=O)c2ccc(OC3CSC3)cc2)c1	PI4K2A inh -50
Cc1ccc(C2C(C#N)=C(N)Oc3n[nH]c(-c4ccccc4)c32)o1 (stereo unspecified)	PI5P4K alpha inh -67, PI4K2A inh inconclusive
Cc1ccnc2nc(C(=O)OCC(=O)c3ccc(NC(=O)CC(C)C)cc3)nn12	none
CCOC(=O)C1=C(C)NC(C)=C(C(=O)OCC)C1c1ccncc1	PI4K2A inh -76 (no result: Tb PFK block, Pin1 inh)
Nc1ccc2nc3c(=O)n(C4CCCCC4)c(=O)[nH]c3nc2c1	PI5P4K alpha inh inconclusive (no result: Pin1 inh)
COc1ccc(Br)cc1/C=N/NC(=O)c1cc(OC)c(OC)c(OC)c1	none
COc1ccc(NC(=O)CSc2nc(-c3ccc(F)cc3)c3cccc(C)c3n2)cc1	none (no result: Tb PFK block, PI5P4K alpha inh)
O=C(NCCN1C(=O)S/C(=C\c2cccnc2)C1=O)C1=NN(c2ccccc2)C(=O)CC1	PI5P4K alpha inh -67
O=C(O)c1ccccc1NC(c1ccccc1)c1ccc2cccnc2c1O (stereo unspecified)	PI5P4K alpha inh -57.0, Pin1 inh inconclusive (no result: Tb PFK block)
CCOc1ccc(C(=O)N/N=C/c2ccc(-c3ccc(S(=O)(=O)Nc4ncccn4)cc3)o2)cc1	none (no result: PI5P4K alpha inh, Pin1 inh)
COc1ccccc1N(C(C)=O)C1=C(Cl)C(=O)c2ccccc2C1=O	PI5P4K alpha inh -89 (no result: Tb PFK block, Pin1 inh)
Cc1cccc(OCC(=O)NC(=S)NNC(=O)c2ccncc2)c1	PI5P4K alpha inh -73
CC(C)CC1C(C#N)=C(N)Oc2n[nH]c(-c3cccs3)c21 (stereo unspecified)	none (no result: PI5P4K alpha inh)
CC1(C)Cc2c(c(N3CCOCC3)nc3snc(NC(=O)c4ccccc4)c23)CO1	none
COc1ccc(C(=O)NNC(=O)c2ccccn2)cc1	Tb PFK block 15µM, PI5P4K alpha inh -57, PI4K2A inh -85, PGK inhibitor inconclusive
CCN(CC)CCNC(=O)C1CCCN(c2ncnc3onc(C)c23)C1 (stereo unspecified)	none (no result: Tb PFK block, PI5P4K alpha inh)
Cc1ccc(/C=N/Nc2ccnc3cc(Cl)ccc23)c(C)c1	PI5P4K alpha inh -82
O=C1/C(=C\c2ccc(O)c(O)c2)C(c2ccccc2)=NN1c1ccccc1	PI5P4K alpha inh -74.6, Pin1 inh inconclusive
COc1ccc(OCCCC(=O)OCC(=O)Nc2ncc(Cl)cc2Cl)cc1	none (no result: Pin1 inh)
O=C(O)c1cc(Cl)ccc1-c1ccc(/C=C/c2cc(C(F)(F)F)[nH]c(=O)n2)o1	Tb PFK block inconclusive, PI5P4K alpha inh -53.1, Pin1 inh inconclusive
CCSc1ccc2nnc(-c3cccs3)n2n1	none
CCc1ccccc1N1CSC2=C(C#N)C(c3cc(OC)c(OC)cc3OC)CC(=O)N2C1 (stereo unspecified)	PI5P4K alpha inh inconclusive
CCCS(=O)(=O)NC(=O)C1(C)CCCN(C(=O)c2c(C)noc2C)C1 (stereo unspecified)	none (no result: Tb PFK block, Pin1 inh, PGK inhibitor)
Cc1ccc(/C=C2\SC(=S)N(/N=C/c3cc([N+](=O)[O-])ccc3O)C2=O)o1	PI5P4K alpha inh -84, Pin1 inh inconclusive
CC(c1ccccc1)c1nnc(NC(=O)Nc2ccccc2F)s1 (stereo unspecified)	PI4K2A inh -50
C/C(=C1/SC(=S)N(CCC(=O)O)C1=O)c1ccc(O)cc1	Tb PFK block inconclusive, Pin1 inh inconclusive
CCOc1cc(/C=C2\C(=O)N(c3nc(-c4ccc(Br)cc4)cs3)N=C2c2ccccc2)ccc1O	PI5P4K alpha inh -83.1 (no result: Pin1 inh)
Cc1cc(=O)[nH]c(=O)n1Cc1ccccc1	PI5P4K alpha inh -84 (no result: Pin1 inh)
CC(C)(C)c1ccc(-c2nnc(SCC(=O)Nc3ccc(S(=O)(=O)Nc4nccs4)cc3)n2Cc2ccco2)cc1	PI4K2A inh -56.3 (no result: Tb PFK block, PI5P4K alpha inh, Pin1 inh, PGK inhibitor)
Cc1cc(C(c2ccc(C)o2)c2ccc(C)o2)c(O)c([N+](=O)[O-])c1	none
Cc1ccccc1N=C1NC(=O)/C(=C/c2cccnc2)S1	PI5P4K alpha inh inconclusive
O=C(CS(=O)c1ccc(C(F)(F)F)cc1[N+](=O)[O-])Oc1ccccc1 (stereo unspecified)	Pin1 inh inconclusive
CCOc1ccc(C2CC(=O)c3c([nH]c(C(=O)OCC4CCCCC4)c3C)C2)cc1 (stereo unspecified)	none (no result: Tb PFK block, PI5P4K alpha inh)
C=CCn1c(COc2ccc(Cl)cc2)nnc1SCc1ccc(C#N)cc1	PI5P4K alpha inh -80, Pin1 inh inconclusive
